Out of some 320,000 compounds screened, about 1,000 (0.31%) were called active. The full list was thinned out, with actives kept by preference. Unmarked numbers belong to inactive results.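 Rule for the calls: active = activation above the mean of all tested compounds plus 3 SD, cutoff set per screening run (cut at about 20% in these data); inactive = the rest.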

Experimental findings from PubChem BioAssay AID2435 (The Scripps Research Institute Molecular Screening Center, 2010) are described below.

This assay deals with Oxytocin receptor (Homo sapiens) (UniProt P30559). Kind of assay: human OXTR agonists, primary screen, fluorescence, CHO-OTR cells, Fluo-8 calcium (AID 2435).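 Note: peak over basal fluorescence ratio from a 100 s FLIPR kinetic read.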 The settings on record: Fluo-8 calcium fluorescence, at 3 µM, stronger effect = higher value, normalized: DMSO 0%, oxytocin 100%.
Chain of Oxytocin receptor (Homo sapiens) (P30559 whole entry, looked up): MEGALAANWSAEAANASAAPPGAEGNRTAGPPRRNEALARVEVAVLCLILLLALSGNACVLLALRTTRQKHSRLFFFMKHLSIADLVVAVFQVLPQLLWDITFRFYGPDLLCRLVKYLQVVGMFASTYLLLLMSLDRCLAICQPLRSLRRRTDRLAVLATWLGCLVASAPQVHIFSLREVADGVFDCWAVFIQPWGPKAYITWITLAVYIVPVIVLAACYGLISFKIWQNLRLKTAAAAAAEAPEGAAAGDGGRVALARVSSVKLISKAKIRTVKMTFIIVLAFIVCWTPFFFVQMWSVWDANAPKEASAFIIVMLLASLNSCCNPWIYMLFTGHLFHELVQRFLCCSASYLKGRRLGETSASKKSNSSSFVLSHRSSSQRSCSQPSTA
Take `Cc1cc2nc3c(=O)n(Cc4ccccc4)c(=O)[nH]c3nc2cc1N`: the activation is 52.9% (active). Regarding `O=S(=O)(c1cccc(Cn2nnc(-c3ccc(F)cc3)n2)c1)N1CCOCC1`, the activation is 18.4%. As for `O=C(OCCN=C1NS(=O)(=O)c2ccccc21)c1cccc([N+](=O)[O-])c1`, the activation was 1.88%. As to `O=C(CCCN1CCc2[nH]c3ccc(F)cc3c2C1)c1ccc(F)cc1`, the activation was 24.7% (active). As for `CCc1c(C)sc(NC(=O)OC)c1C(=O)N1CCOCC1`, the figure is -0.45%; as for `O=C(CCCN1C(=O)CCC1=O)Nc1ccc(Cl)c(C(F)(F)F)c1`, 6.54%; as for `COC(=O)c1nn(-c2cccc(Cl)c2)ccc1=O`, 0.3%. As for `CCOc1cc(/C=C/c2nc3ccccc3c(=O)[nH]2)cc(Br)c1OC`, the activation is 0.74%. In the case of `Cc1ccc(C(=O)NNC(=O)C(C)Oc2ccc3ccccc3c2)o1` (stereo not given), the activation is 1.07%. As for `COCC(C)NC(=O)CSc1nc2nn(-c3ccccc3)c(=O)c-2c2n1CCCCC2` (stereo not given), the activation is -0.74%.

For the compound `CCCC(O)(c1ccc(OC)cc1)C(CN(C)C)c1ccccc1` (stereo not given), the activation was 1.32%. As for `Cc1nc(-c2ccccc2)cn2c1nc1ccccc12`, the activation was -2.1%. As for `CCOc1cc(/C=C2/C(=N)N3OC(C)=CC3=NC2=O)ccc1OC`, the figure is -0.04%; as for `CCc1ccc2c(c1)C1(NN=C(c3ccccc3)S1)C(=O)N2` (stereo not given), -1.26%; as for `Cc1cc(NC(=O)CCN2CCN(Cc3ccccc3)CC2)ccc1Br`, 23.2% (active). With `C/C(=N\NS(=O)(=O)c1ccc(Cl)cc1)c1ccc(NC(=O)c2ccco2)cc1` the figure was 24.5% (active); with `COc1ccc(CNC(=O)c2nnn(CC(=O)Nc3cc(C)cc(C)c3)c2N)cc1`, 0.21%. For `C=CCN1C(=NC(=O)COc2ccccc2)SC2CS(=O)(=O)CC21` (stereo not given), the activation is 1.7%. Consider `C=CCOc1cccc(C2C(C(=O)c3ccc(C)o3)=C(O)C(=O)N2c2nnc(C)s2)c1` (stereo not given), for which the activation is 47.7% (active). As for `COc1cc(OC)c(N2CC(C(=O)Nc3cc(Cl)ccc3N3CCOCC3)CC2=O)cc1Cl` (stereo not given), the figure is 10.6%. As for `Cc1ccc(S(=O)(=O)N2CCN(C(=O)N3CCOCC3)CC2)c(C)c1`, the activation is 0.27%.

Consider `c1ccc(C2CNCc3c2ccc2ccccc32)cc1` (stereo not given), for which the activation is 22.4% (active).

As to `Cc1c(CCOC(=O)CC23CC4CC(CC(C)(C4)C2)C3)sc[n+]1Cc1ccc([N+](=O)[O-])cc1`, the activation is -1.22%. As to `CC(C)[C@H](NC(=O)N1CCn2c1nc1ccccc12)C(=O)NCc1ccc2c(c1)OCO2`, the activation is -1.49%. Take `CNC(=O)c1csc(Cc2c(Cl)sc3ccc(Cl)cc23)n1`: the activation was -2.05%.
